Among the data in PubChem BioAssay (NCI) are growth values, retold here.

Common to all, as to experiment: NCI-60 one-dose screen, 48 h (100 = growth as untreated, 0 = no growth, -100 = all killed)
One test deals with SK-MEL-2 melanoma. Conditions: 10 µM unless noted.
The test system of the next test is EKVX NSCLC. The note with it: 10 µM unless noted.
Another test relates to SN12C renal. Conditions: 10 µM unless noted.
The test system of another test is UO-31 renal. The note with it: 10 µM unless noted.
The next test has as its system ACHN renal. Conditions: 10 µM unless noted.
The subject of a further test is CAKI-1 renal. Conditions: 10 µM.
A further test concerns A498 renal. Conditions: 10 µM unless noted.
For the next test, the system named is CCRF-CEM leukemia. Conditions: 10 µM unless noted.
In the next test the test system is MOLT-4 leukemia. The note with it: 10 µM unless noted.
The test system of another test is SR leukemia. The note with it: 10 µM unless noted.
In a further test the test system is RPMI-8226 leukemia. Conditions: 10 µM unless noted.
The test system of the next test is OVCAR-8 ovarian. The note with it: 10 µM unless noted.
In another test the test system is OVCAR-5 ovarian. Conditions: 10 µM unless noted.
A further test relates to OVCAR-4 ovarian. The note with it: 10 µM unless noted.
For a further test, the system named is SK-OV-3 ovarian. The note with it: 10 µM unless noted.
A further test deals with IGROV1 ovarian. The note with it: 10 µM unless noted.
A further test relates to OVCAR-3 ovarian. Conditions: 10 µM unless noted.
Another test relates to HS 578T breast. Conditions: 10 µM unless noted.
Another test deals with NCI/ADR-RES ovarian. Conditions: 10 µM unless noted.
A further test concerns TK-10 renal. The note with it: 10 µM unless noted.

About 83,000 compounds went through this panel and 20% of them were active in at least one assay; those are over-represented in the sample as a whole.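 Single-concentration screen, 48 h exposure, 96-well plates. Endpoint: percent growth. Below 10 = active.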 A number with no mark means an inactive call. The source made the active and inactive calls.

Turning to `CCCCOc1nc2ccc(Cl)cc2cc1/C=C/C(=O)/C=C/c1ccc(Cl)cc1`, the growth with SK-MEL-2 melanoma was 101%; with EKVX NSCLC, 83.7%; in the test on SN12C renal, 92.1%; with UO-31 renal it was 66.9%; in the test with ACHN renal, 81.5%; in the test on CAKI-1 renal, 98.1%. The growth is 92.4% in the test on A498 renal; 76.2% in the test on CCRF-CEM leukemia; 71.5% in the test with MOLT-4 leukemia; 20.3% with SR leukemia; 0.229% (active) in the test on RPMI-8226 leukemia; 70.2% in the test with OVCAR-8 ovarian. Also, the growth was 107% in the test with OVCAR-5 ovarian; 91.5% in the test with OVCAR-4 ovarian; 92.5% in the test with SK-OV-3 ovarian; 45.8% with IGROV1 ovarian; 51.1% in the test on OVCAR-3 ovarian; 76.8% in the test on HS 578T breast. Also, the growth in the test on NCI/ADR-RES ovarian was 100%.

For `CCN(CC)CCN1C(=O)c2c(c3c4ccccc4[nH]c3c3[nH]c4ccccc4c23)C1=O`, the growth in the test on SK-MEL-2 melanoma is 101%; in the test with EKVX NSCLC, 80.3%; with SN12C renal it was 79.1%; in the test on UO-31 renal, 71.3%; in the test on ACHN renal it was 62%; in the test with CAKI-1 renal it was 87.9%. Besides, the growth with A498 renal is 67.7%; in the test on CCRF-CEM leukemia it was 78.8%; with MOLT-4 leukemia, 34.8%; with SR leukemia, 4.92% (active); in the test on RPMI-8226 leukemia, 74.9%; in the test on OVCAR-8 ovarian it was 78.5%. The growth with OVCAR-5 ovarian is 88.7%; with OVCAR-4 ovarian, 72%; in the test on SK-OV-3 ovarian it was 83.1%; in the test on IGROV1 ovarian, 83.3%; in the test with OVCAR-3 ovarian it was 95.4%; in the test with HS 578T breast, 86.7%. Moreover, the growth in the test with NCI/ADR-RES ovarian is 71.3%.

`COc1ccc(Cl)cc1NC(=O)c1cc2c(n1C)-c1nc(NC(=O)C(C)C)sc1CC2`: the growth was 64.6% with SK-MEL-2 melanoma; 91.3% in the test on EKVX NSCLC; 94.5% in the test on SN12C renal; 76.7% with UO-31 renal; 92% in the test with TK-10 renal; 84.4% in the test with CCRF-CEM leukemia. The growth with MOLT-4 leukemia is 80.2%; in the test with SR leukemia, 79.1%; in the test with RPMI-8226 leukemia, 82.7%; with OVCAR-8 ovarian, 81.8%; in the test with OVCAR-5 ovarian it was 108%; in the test on OVCAR-4 ovarian, 66%. Also, the growth is 82.9% in the test with SK-OV-3 ovarian; 104% in the test with IGROV1 ovarian; 111% in the test with OVCAR-3 ovarian; 83.4% in the test with HS 578T breast; 90.5% with NCI/ADR-RES ovarian.

For the compound `COc1cc(C(=O)C[n+]2ccccc2)ccc1OC(C)=O`, the growth in the test with SK-MEL-2 melanoma is 102%; in the test on EKVX NSCLC it was 100%; in the test on SN12C renal, 98.1%; in the test with UO-31 renal, 104%; with ACHN renal, 105%; in the test with CAKI-1 renal it was 99.3%. Moreover, the growth in the test on A498 renal is 78.9%; in the test with CCRF-CEM leukemia it was 95.9%; in the test with MOLT-4 leukemia it was 98.2%; in the test on SR leukemia, 109%; in the test with RPMI-8226 leukemia, 97.9%; in the test with OVCAR-8 ovarian it was 102%. The growth in the test with OVCAR-5 ovarian was 105%; in the test with OVCAR-4 ovarian, 96.8%; with SK-OV-3 ovarian, 97.5%; with IGROV1 ovarian, 107%; in the test with OVCAR-3 ovarian, 106%; in the test with HS 578T breast, 95.1%. Further, in the test on NCI/ADR-RES ovarian, the growth is 111%.

`CN(CCNCc1ccccn1)CCNCc1ccccn1`: the growth in the test on SK-MEL-2 melanoma is -2.1% (active); with EKVX NSCLC, 23.8%; with SN12C renal, 27.9%; with UO-31 renal it was -11.8% (active); with ACHN renal it was 0.79% (active); with CAKI-1 renal it was -42% (active). Also, the growth in the test with A498 renal is -91.9% (active); with CCRF-CEM leukemia it was 10.7%; with MOLT-4 leukemia, 1.98% (active); with SR leukemia, 9.92% (active); with RPMI-8226 leukemia it was 18.9%; with OVCAR-8 ovarian it was 13.5%. The growth in the test with OVCAR-5 ovarian is -1.39% (active); with OVCAR-4 ovarian, -17.3% (active); in the test on SK-OV-3 ovarian, -23% (active); in the test with IGROV1 ovarian, 26.9%; with OVCAR-3 ovarian it was -37.1% (active); with HS 578T breast it was 48.9%. The growth in the test with NCI/ADR-RES ovarian is 4.32% (active).

Regarding `NC(=O)C1=C[C@H]2[C@H]3C=C[C@@]2(O)C(=O)O[C@@H]3O1`, the growth in the test on SK-MEL-2 melanoma was 42.4%; with EKVX NSCLC, 63.2%; with SN12C renal, 57.6%; with UO-31 renal, 54.5%; in the test on ACHN renal it was 44%; in the test with CAKI-1 renal, 46.5%. Moreover, the growth in the test on A498 renal was 81.3%; in the test on CCRF-CEM leukemia, 26.9%; in the test with MOLT-4 leukemia, 42.3%; in the test on SR leukemia, 50.7%; with RPMI-8226 leukemia it was 61.8%; in the test with OVCAR-8 ovarian, 48.8%. Besides, the growth with OVCAR-5 ovarian is 101%; with OVCAR-4 ovarian, 29.9%; in the test on SK-OV-3 ovarian, 86.6%; in the test on IGROV1 ovarian, 50.9%; in the test on OVCAR-3 ovarian it was 16.8%; with HS 578T breast it was 83.5%. Further, in the test with NCI/ADR-RES ovarian, the growth is 75.3%.

Take `O=S(=O)(Nc1cccc2cc(OS(=O)(=O)c3ccccc3)ccc12)c1ccccc1`: the growth was 66.9% in the test on SK-MEL-2 melanoma; 64% in the test on EKVX NSCLC; 70.1% in the test on SN12C renal; 59.7% in the test on UO-31 renal; 85.1% in the test with ACHN renal; 71.4% in the test on CAKI-1 renal. In addition, the growth in the test on A498 renal is 48.6%; in the test with CCRF-CEM leukemia it was 61.9%; with MOLT-4 leukemia it was 43.3%; with SR leukemia, 25.5%; with RPMI-8226 leukemia, 62.1%; with OVCAR-8 ovarian, 75.2%. Further, the growth is 91% in the test on OVCAR-5 ovarian; 71.3% in the test with OVCAR-4 ovarian; 61.8% in the test with SK-OV-3 ovarian; 72.5% in the test with IGROV1 ovarian; 66.1% in the test with OVCAR-3 ovarian; 57.3% in the test on HS 578T breast. The growth with NCI/ADR-RES ovarian was 46.2%.

As for `CCOC(=O)c1[nH]c(-c2ccc(Cl)cc2)cc1-c1cccnc1`, the growth in the test with SK-MEL-2 melanoma was 39.5%; in the test with EKVX NSCLC, 24.3%; with SN12C renal, 43.6%; in the test with UO-31 renal it was 21%; with ACHN renal it was 35.7%; in the test on CAKI-1 renal, 28.3%. In addition, the growth was -9.26% (active) in the test on A498 renal; 9.2% (active) in the test on CCRF-CEM leukemia; 11.7% in the test with MOLT-4 leukemia; 12.9% in the test on SR leukemia; 4.59% (active) in the test on RPMI-8226 leukemia; 39.3% in the test on OVCAR-8 ovarian. For the same compound, the growth with OVCAR-5 ovarian is 47.3%; with OVCAR-4 ovarian it was 51.1%; in the test with SK-OV-3 ovarian, 7.46% (active); in the test on IGROV1 ovarian, 43.9%; in the test with OVCAR-3 ovarian, -7.92% (active); in the test on HS 578T breast, 16.3%. For the same compound, the growth with NCI/ADR-RES ovarian is 12.1%.
